GLD-1 TGE inh: GLD-1/TGE RNA complex disruptors, primary screen, biochemical, fluorescence polarization. Female germline-specific tumor suppressor gld-1 (Caenorhabditis elegans), Q17339. purified GLD-1 + fluorescein TGE RNA. inhibition, % at 5.96 µM. hit rate 0.44% among 320,000. AID 2280, 2010;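 active = percent inhibition above a per-plate cutoff, the plate mean of test compounds plus 3 SD, cut at about 30% in these data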
MEX-5 binding: MEX-5 zinc finger RNA-binding disruptors – biochemical, C. elegans, fluorescence polarization, MLPCN library, primary screen | Zinc finger protein mex-5 (Caenorhabditis elegans), Q9XUB2 | MEX-5/FITC-TCR2 RNA binding; hits give low values | activity score (negative = inhibition of binding), % at 10 µM | hit rate 0.38% among 300,000;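 active = inhibition past about -25% in most replicates, and total fluorescence under double the plate's negative control median, limit read from the data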
Target sequence (Q9XUB2 whole entry, looked up): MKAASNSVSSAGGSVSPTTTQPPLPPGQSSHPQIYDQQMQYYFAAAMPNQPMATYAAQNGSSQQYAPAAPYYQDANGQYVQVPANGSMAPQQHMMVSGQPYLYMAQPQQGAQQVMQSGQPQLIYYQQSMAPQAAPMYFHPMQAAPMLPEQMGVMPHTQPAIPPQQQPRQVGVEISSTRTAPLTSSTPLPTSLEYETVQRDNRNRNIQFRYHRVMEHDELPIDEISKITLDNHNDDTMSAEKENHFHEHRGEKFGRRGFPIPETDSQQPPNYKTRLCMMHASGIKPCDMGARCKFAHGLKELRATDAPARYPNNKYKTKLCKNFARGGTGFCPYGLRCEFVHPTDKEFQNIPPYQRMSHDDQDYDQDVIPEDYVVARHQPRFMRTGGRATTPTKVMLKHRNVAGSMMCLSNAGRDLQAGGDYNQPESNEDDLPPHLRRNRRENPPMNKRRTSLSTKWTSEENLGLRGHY
MCL1-BIM inh: inhibitors of MCL1 binding to BIM-BH3, primary screen, biochemical, fluorescence polarization; hit rate 0.68% among 320,000; inhibition, % at 10.9 µM; GST-MCL1 / FITC-Bim-BH3 fluorescence polarization; Induced myeloid leukemia cell differentiation protein Mcl-1 (Homo sapiens), Q07820; AID 2057, 2009;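 active = inhibition above the mean inhibition of all tested compounds plus 3 SD, set per campaign, cut at about 40% in these data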;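 also: higher means more loss of mP so more displacement of Bim peptide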
E coli Lon inh: inhibitors of E. coli Lon protease, primary screen, biochemical, fluorescence polarization. P0A9M0. purified E. coli Lon protease. inhibition, % at 7.94 µM. hit rate 0.42% among 360,000; in the data active = inhibition above about 13%, passing the limit was not always enough
Bcl-xL primary: inhibitors of human Bcl-xL, primary screen, biochemical, fluorescence polarization, HTS | GST-Bcl-xL / FITC-Bim BH3 peptide fluorescence polarization | inhibition, % at 10.9 µM | hit rate 0.7% among 320,000;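 active = inhibition above the mean of all tested compounds plus 3 SD, cutoff set per campaign, cut at about 30% in these data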;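 also: inhibitors lower millipolarization by displacing the labeled peptide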
Target sequence (Q07817 whole entry, looked up): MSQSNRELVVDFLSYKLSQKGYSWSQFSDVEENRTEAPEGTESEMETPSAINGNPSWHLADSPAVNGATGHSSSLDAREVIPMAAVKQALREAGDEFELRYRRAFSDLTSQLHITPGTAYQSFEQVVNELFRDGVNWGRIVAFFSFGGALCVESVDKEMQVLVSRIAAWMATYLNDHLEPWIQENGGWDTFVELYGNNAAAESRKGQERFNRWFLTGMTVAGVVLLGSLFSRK
EBV gp42 block: Epstein-Barr virus gp42 inhibitors, primary screen, biochemical, uHTS, fluorescence polarization; AID 1085, 2008; inhibition, % (tested at 21.74 µM); hit rate 0.42% among 220,000; Fluorescence polarization binding assay, mP read-out; Glycoprotein 42 (Epstein-Barr virus (strain AG876)), Q1HVG2; in the data active = inhibition above about 50%
E coli Lon conf: E. coli Lon protease inhibitor retest, confirmation, biochemical, fluorescence polarization; inhibition, % at 7.94 µM; hit rate 31% among 1,400; purified E. coli Lon; shares compounds with E coli Lon inh; in the data active = inhibition above about 16%
Of the large screens only hits and unclear results are named; the others gave an inactive call (follow-up assays come after a bar, where shown). Shown are actives, neighbours in structure and some others; about 1.5% of the full set was active somewhere.

Cc1ccc(NC(=O)C2CCCN2S(=O)(=O)c2cccc3cccnc23)cc1F (stereo not given)	none
CCCCCCSC1=C(C#N)C(c2ccc(O)cc2)CC(=O)N1 (stereo not given)	none
CCOC(=O)CP(=O)(c1ccccc1)c1ccccc1	none
Cc1nnsc1C(=O)Nc1cccc(Cl)c1Cl	none
Cc1c(C2Nc3ccccc3NC3=C2C(=O)CC(C)(C)C3)cnn1C (stereo not given)	E coli Lon inh 143.7 | E coli Lon conf inactive
Cc1cc(OCC(=O)N2CCOCC2)ccc1NC(=O)c1ccccc1C	E coli Lon inh 16.6 (no result: EBV gp42 block) | E coli Lon conf inactive
C#CCNC(=O)C1=C[C@@H](c2coc3ccccc3c2=O)[C@H](CCCO)[C@@H](OCC)O1	none
Cc1cc(C)c(S(=O)(=O)N2CCc3ccccc32)c(C)c1	none (no result: EBV gp42 block)
Cn1c(-c2ccc(F)cc2)cnc1SCC(=O)N1CCCc2ccccc21	E coli Lon inh 19.3 | E coli Lon conf inactive
O=C(C[C@H]1C/C=C\CC[C@H](Cc2ccc(F)cc2)C(=O)OC[C@H]2CCCN2C1=O)N[C@@H](CO)Cc1ccccc1	E coli Lon inh 39.8 (no result: MEX-5 binding, MCL1-BIM inh, Bcl-xL primary, EBV gp42 block) | E coli Lon conf inactive
O=C(CCNC(=O)C1CCN(S(=O)(=O)c2ccc(F)cc2)CC1)NCc1ccccc1Cl	E coli Lon inh 17 (no result: EBV gp42 block) | E coli Lon conf inactive
Cc1ccc(S(=O)(=O)NNC(=O)Nc2cccc(C)c2C)c(C)c1	E coli Lon inh 21 (no result: EBV gp42 block) | E coli Lon conf inactive
CN(C)CCP(=O)(c1ccccc1)c1ccccc1	none
C[C@@H]1CN([C@H](C)CO)C(=O)CCCn2nncc2CO[C@H]1CN(C)Cc1ccncc1	none (no result: GLD-1 TGE inh, MEX-5 binding, MCL1-BIM inh, Bcl-xL primary, EBV gp42 block)
c1ccc(CN2CCC(Nc3ncnc4sccc34)CC2)cc1	none
Cc1ccc2cccc(OCc3ccccc3)c2n1	none
Cc1ccc(C(=O)CNc2cc(C)ccc2C)cc1	none (no result: EBV gp42 block)
CCn1c(CCC(=O)N(C)CC(=O)Nc2cccc(F)c2)nc2cc(S(=O)(=O)N(C)C)ccc21	E coli Lon inh 15.3 (no result: EBV gp42 block) | E coli Lon conf inactive
O=Cc1cc(N=Nc2cccc(C(=O)O)c2)ccc1O	E coli Lon inh 15 | E coli Lon conf 24
O=C1CCCCN1CCc1c[nH]c2ccccc12	E coli Lon inh 14 | E coli Lon conf inactive
CN1CCc2c(sc(NC(=O)c3ccc(C(=O)c4ccccc4)cc3)c2C(N)=O)C1	E coli Lon inh 45 (no result: EBV gp42 block) | E coli Lon conf inactive
COc1cc(CNS(=O)(=O)c2ccc3c(c2)CC(C)N3C(C)=O)cc(OC)c1OC (stereo not given)	none (no result: EBV gp42 block)
COc1ccc(/C=N/NC(=O)c2cccc(C(=O)N/N=C/c3ccc(OC)c(OC)c3)n2)cc1OC	none (no result: GLD-1 TGE inh, MCL1-BIM inh, Bcl-xL primary, EBV gp42 block)
O=Cc1cc(N=Nc2ccccc2Cl)ccc1O	E coli Lon inh 25 | E coli Lon conf 36
O=C(Nc1ccc(OCC(=O)N2CCOCC2)cc1)c1ccccc1Cl	E coli Lon inh 21.9 (no result: EBV gp42 block) | E coli Lon conf inactive
O=C(CCc1nc2ccccc2c(=O)[nH]1)N1CCN(c2ccccc2Cl)CC1	none (no result: MEX-5 binding, MCL1-BIM inh, Bcl-xL primary, EBV gp42 block)
Cc1cccc(Nc2nc(N)nc(CN3CCN(Cc4ccc5c(c4)OCO5)CC3)n2)c1	E coli Lon inh 19 | E coli Lon conf inactive
O=C(NC1CCCCC1)c1cccc(S(=O)(=O)N2CCCCC2)c1	none (no result: EBV gp42 block)
O=C(CCl)N1c2ccccc2Oc2ccc3ccccc3c21	E coli Lon inh active (no result: GLD-1 TGE inh, MEX-5 binding, MCL1-BIM inh, Bcl-xL primary, EBV gp42 block) | E coli Lon conf 24
COC(=O)c1nn(-c2cccc(C(F)(F)F)c2)ccc1=O	E coli Lon inh 19.5 (no result: EBV gp42 block) | E coli Lon conf inactive
Cc1cccn2c(=O)c3cc(C(=O)NC(C)C)c(=N)n(Cc4ccncc4)c3nc12	none
Cc1cc(NC(=O)COC(=O)c2cc(S(=O)(=O)N3CCOCC3)ccc2N2CCCCC2)no1	E coli Lon inh 54 | E coli Lon conf inactive
COc1ccc(CCNC(=O)C(C)SCc2ccccc2)cc1 (stereo not given)	E coli Lon inh 19 | E coli Lon conf inactive
COc1cccc(NC(=O)CN(C)C(=O)Cc2n[nH]c(=O)c3ccccc23)c1	E coli Lon inh 19.2 (no result: MEX-5 binding, EBV gp42 block) | E coli Lon conf inactive
CC(NC(=O)NC(=O)c1ccc(F)cc1)C1CC1 (stereo not given)	E coli Lon inh 26 (no result: MEX-5 binding, MCL1-BIM inh, Bcl-xL primary, EBV gp42 block) | E coli Lon conf inactive
Cc1ccc(S(=O)(=O)N2CCC(NC(=O)c3ccccc3)CC2)cc1	none
CC(C)CCNc1nc2c(cc1C#N)COC(C)(C)C2	none
CCCOC(=O)C1C2C=CC(C2)C1C(=O)OCC(=O)c1ccccc1 (stereo not given)	E coli Lon inh 25.5 | E coli Lon conf 86.9
Cn1c2nc(=O)n(-c3ccccc3)c(=O)c-2nc2c1CCCC2	E coli Lon inh 122.7 (no result: GLD-1 TGE inh, MEX-5 binding, MCL1-BIM inh, Bcl-xL primary, EBV gp42 block) | E coli Lon conf 76.5
COc1cccc(NC(=O)C(C)SCc2ccccc2)c1 (stereo not given)	none
O=C(CNC(=O)c1cccc(F)c1)N/N=C/C=C/c1ccccc1	E coli Lon inh 16.9 | E coli Lon conf inactive
N/C(=N/S(=O)(=O)c1ccccc1)c1cccc([N+](=O)[O-])c1	none
COc1ccc(C(CNC(=O)c2ccc(S(=O)(=O)N3CCCC3)cc2)N(C)C)cc1OC (stereo not given)	none
Cc1ccc2[nH]c3ccccc3c(=O)c2c1	none (no result: EBV gp42 block)
CCOc1cc(CNCCO)cc(Br)c1OCc1cccs1	none
Cc1nn(C)c(=O)n1-c1ccccc1	none
COc1ccc(C(NC(=O)C2CCN(Cc3ccc(Oc4ccccc4)cc3)CC2)c2ccccc2C)cn1 (stereo not given)	E coli Lon inh 15 (no result: GLD-1 TGE inh, MEX-5 binding, MCL1-BIM inh, Bcl-xL primary, EBV gp42 block) | E coli Lon conf inactive
Cc1ccc(-c2nc3s/c(=C\c4ccco4)c(=O)n3n2)cc1	none
CCOc1ccc(C(C(=O)NC2CCCCC2)N(C(=O)c2csnn2)C2CC2)cc1 (stereo not given)	E coli Lon inh 24.1 (no result: EBV gp42 block) | E coli Lon conf inactive
O=C(NC1CCCCC1)c1cc(S(=O)(=O)N2CCCCC2)ccc1N1CCOCC1	E coli Lon inh 20 (no result: MEX-5 binding, EBV gp42 block) | E coli Lon conf inactive
CCn1ncc(Cl)c1C(=O)Nc1ccncc1	none
N=c1c(C(=O)NCCc2ccccc2)cc2c(=O)n3ccccc3nc2n1CCCN1CCOCC1	none (no result: EBV gp42 block)
CC12CCC(C(=O)NNC(=O)c3ccc(Br)cc3)(OC1=O)C2(C)C (stereo not given)	E coli Lon inh 18 (no result: EBV gp42 block) | E coli Lon conf inactive
CC1CCCC(C)N1C(=O)CN1C(=O)c2ccccc2S1(=O)=O (stereo not given)	none (no result: MEX-5 binding, EBV gp42 block)
COC(=O)c1ccc(OC(=O)c2ccccn2)cc1	none
